Assay [1] is described as follows: Cell Viability - HepG2 (AID 433; calls by dose curve;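 note: potency is the fitted concentration of half-maximal effect; potency for ATP loss meaning cytotoxicity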). Conditions: qHTS. The essentials: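 Read-out is luciferase-based quantitation of cellular ATP as a measure of viable HepG2 cells after 40 h treatment at 37 °C. Signal decrease is scaled between DMSO-only and 100 uM tamoxifen controls, with AC50 fitted by the Hill equation.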
Background: In qHTS, concentration-response curves come from the screen itself.

A short description of assay [2]: Cell Viability - MRC5 (AID 434; calls by dose curve;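 note: potency is the fitted concentration of half-maximal effect; cells exposed to compound for 40 hours at 37 °C; potency reflects cytotoxicity seen as loss of intracellular ATP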). The following applies: MRC5 lung fibroblast viability, qHTS. The procedure, abridged: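 AC50 values come from Hill-equation fits of intracellular ATP loss, measured by CellTiter-Glo luminescence. Normal lung fibroblasts (MRC5) had 40 hr compound treatment at 37 C, normalized between DMSO and 100 uM tamoxifen.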
Assay [3] is described as follows: Cell Viability - SK-N-SH (AID 435; calls by dose curve;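 note: potency is the fitted concentration of half-maximal effect; compound exposure lasted 40 h at 37 °C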). The following applies: SK-N-SH neuroblastoma cell viability qHTS. The essentials: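 Luminescent ATP signal served as the viability read-out after 40 hours of compound treatment of human neuroblastoma SK-N-SH cells. Concentration-response data, scaled between DMSO and 100 uM tamoxifen, gave AC50 values by standard Hill modeling.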

Assay [4] can be described thus: Cell Viability - N2a (AID 540).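 Note: cells exposed to compound for 40 h at 37 °C; plate controls were DMSO alone for no effect and tamoxifen control for full effect; nearly all actives have a fitted effect of over 45% in size.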 Conditions: N2a mouse neuroblastoma cell viability; activity change, negative = cytotoxicity: at 92.2 µM (top of the series). The essentials:
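Cytotoxicity was scored as loss of cellular ATP in N2a cells, a mouse neuroblastoma line. Compounds are applied in a qHTS concentration series for 40 hr at 37 °C.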

Assay [5] can be described thus: Cell Viability - Renal Proximal Tubule (AID 545). Note: nearly all actives have a fitted effect of over 40% in size. Conditions: renal proximal tubule cells viability, primary cells of rat origin; at 91.7 µM (top of the series). The essentials: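 Luminescent ATP signal (CellTiter-Glo) served as the viability read-out after 40 hr compound exposure of freshly isolated rat proximal tubule cells at 37 °C. Concentration-dependent ATP loss was fitted with the Hill equation to give AC50.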

Assay [6] in a line: Cell Viability - Mesenchymal (AID 546).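 Note: cells exposed to compound for 40 hours before reading.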 The following applies: mesenchymal cells viability, qHTS; activity change, negative = cytotoxicity: at 91.7 µM (top of the series). The essentials: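 CellTiter-Glo luminescence (intracellular ATP, 20 min room temperature) after 40 hr compound exposure at 37 °C of 1000 glomerulus-derived human kidney mesenchymal cells/well; AC50 values obtained by fitting qHTS concentration-response data to the Hill equation.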

Assay [7] can be described thus: Cellular Toxicity (caspase-3) HepG2 (AID 654).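 Note: cells exposed to compound for 16 hours before reading; 0% = DMSO alone and 100% = caspase signal from 100 µM tamoxifen.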 The following applies: HepG2 caspase-3 activation, luminescence, 0% = DMSO only, 100% = tamoxifen; series mostly up to 92.2 µM. The procedure, abridged: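 Caspase 3/7 activation in HepG2 is measured as rising luminescence after a 16 hr treatment at 37 °C. Values are scaled between DMSO basal and 100 uM tamoxifen, and AC50 is fitted with the Hill equation.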

Assay [8] is described as follows: Cellular Toxicity (caspase-3) Jurkat (AID 655).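 Note: cells exposed to compound for 16 h at 37 °C before reading.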 Conditions: Jurkat caspase-3 activation, luminescence, DMSO = 0%, tamoxifen = 100%; at 92.2 µM (top of the series). The procedure, abridged:
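5000 Jurkat cells/well; compound 16 hr, 37 °C; Caspase-Glo 3/7 added, 20 min RT; luminescence read. Norm: DMSO = 0%, tamoxifen 100 uM = 100%. AC50, Hill model.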

The nature of assay [9]: Cellular Toxicity (caspase-3) HUV-EC-C (AID 656). The following applies: HUV-EC-C cells, caspase-3 activation (apoptosis), vehicle = 0, 100 µM tamoxifen = 100%; series mostly up to 92.2 µM. The essentials: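 qHTS; HUV-EC-C, 1000 cells/well; 5 hr settle, 16 hr cmpd, 37°C; Caspase-Glo 3/7, 20 min RT; luminescence. Norm: DMSO = 0%, tamoxifen 100 uM = 100%. Hill-fit AC50.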
Assay [10] in a line: Cellular Toxicity (caspase-3) SHSY5Y (AID 657). Conditions: SH-SY5Y caspase-3 activation, DMSO zero, 10 µM staurosporine = 100%; series mostly up to 91.7 µM. The procedure, abridged:
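qHTS, SH-SY5Y, 1500 cells/well, 5 h pre-incubation 37 °C; compound 16 h 37 °C; Caspase-Glo 3/7 1 h RT; luminescence. Norm.: DMSO = 0, 10 uM staurosporine = 100%. Hill fit → AC50.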

The nature of assay [11]: Cellular Toxicity (caspase-3) BJ (AID 658). The following applies: BJ fibroblasts, luminescence, normalized: DMSO 0%, staurosporine 100%; series mostly up to 91.7 µM. The procedure, abridged:
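Caspase-Glo 3/7 luminescence, read 1 hr after reagent at room temperature, in normal BJ fibroblasts exposed 16 hours at 37 °C. AC50 values from Hill-equation concentration-response, scaled between DMSO basal and 10 uM staurosporine as 100%.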

The nature of assay [12]: Cellular Toxicity (caspase-3) MRC-5 (AID 659). Conditions: MRC-5 cells, luminescence, normalized: DMSO 0%, 10 µM staurosporine 100%; series mostly up to 91.7 µM. The procedure, abridged:
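Luminescent Caspase-Glo 3/7 read-out (1 h, room temperature) after a 16 h, 37 °C compound exposure of MRC-5 lung fibroblasts at 1500 cells/well. Concentration-response AC50 from Hill equation; 0% DMSO, 100% 10 uM staurosporine.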

Assay [13] in a line: Cellular Toxicity (caspase-3) Mesangial (AID 660).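 Note: combined caspase 3 and 7 activity read by Caspase-Glo luminescence; cells exposed to compound for 16 h before the caspase read.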 The following applies: mesangial cells, normalized: DMSO 0%, 100 µM tamoxifen 100%; series mostly up to 91.7 µM. The essentials:
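Seed cells derived from normal human renal glomeruli, incubate 5 h, add compounds across concentrations and incubate 16 h at 37 °C. Caspase 3/7 activation is then quantified by luciferase light, with AC50 derived by Hill modeling.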

Assay [14] in a line: Cellular Toxicity (caspase-3) SK-N-SH (AID 661). The following applies: SK-N-SH caspase-3 activation, qHTS, DMSO as zero, staurosporine as full; series mostly up to 91.7 µM. The procedure, abridged:
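Cells were seeded and incubated 5 hr at 37 °C, dosed with compound over a concentration range for 16 hr, then given Caspase-Glo 3/7 reagent for 1 hr at room temperature before luminescence reading.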

A short description of assay [15]: Cellular Toxicity (caspase-3) H-4-II-E (AID 663).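 Note: cells exposed to compound for 16 hr before readout.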 Conditions: H-4-II-E rat hepatoma; Potency: caspase-3 activation; series mostly up to 92.2 µM. The essentials:
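Caspase 3/7 activation measured by luminescent aminoluciferin substrate cleavage after 16 hr compound treatment of H-4-II-E cells in complete medium. Increase normalized between DMSO (basal) and 100 uM tamoxifen (100%); Hill-equation AC50 from concentration-response.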

Assay [16] can be described thus: Cellular Toxicity (caspase-3) Hek293 (AID 664).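 Note: cells exposed to compound for 16 h at 37 °C before readout.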 Conditions: HEK293 caspase-3 activation, DMSO = 0%, 100 µM tamoxifen = 100%; series mostly up to 92.2 µM. The procedure, abridged: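 qHTS, HEK293 (human embryonic kidney), 16 h cpd exposure in complete medium. Caspase-3/7 activation = luminescence increase; normalized to DMSO/100 uM tamoxifen; Hill-fit AC50.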
Assay [17] can be described thus: Cellular Toxicity (caspase-3) N2a (AID 665).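 Note: compound exposure lasted 16 h at 37 °C before readout.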 Conditions: N2a cells, luminescence, normalized: DMSO 0%, 10 µM staurosporine 100%; series mostly up to 92.2 µM. The essentials: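 Caspase-3/7 activation, measured as increased luminescence from aminoluciferin release, is quantified in mouse N2a cells exposed to compounds for 16 h. Values are normalized to DMSO and 10 uM staurosporine, with AC50 derived by Hill modelling.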

Assay [18] addresses Peroxisome proliferator-activated receptor gamma (Homo sapiens) (UniProt P37231). Put plainly: qHTS assay for small molecule agonists of peroxisome proliferator-activated receptor gamma signaling (AID 588536; active = well fitted curve in the direction sought with a large enough effect in the signal ratio, with a control signal flat, not every such curve was filed as active; the % refers to the signal ratio;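 note: 0% = DMSO basal wells and 100% = rosiglitazone at 2 µM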). The following applies: HEK293 PPARg-UAS-bla, beta-lactamase ratio, 16 h, percent of rosiglitazone response, DMSO as zero; series mostly up to 76.7 µM. The essentials:
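Cells were plated and held 6–6.5 h at 37 C, then compounds were added as a titration series. After a further 16 h, CCF4 dye was loaded for 2 h at room temperature and emission at 460/530 nm recorded.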

Assay [19] concerns the target Voltage-gated inwardly rectifying potassium channel KCNH2 (Homo sapiens) (UniProt Q12809). The experiment in a line: qHTS Assay for Small Molecule Inhibitors of the Human hERG Channel Activity (AID 588834).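 Note: top concentration of the series differs between compounds; % is set by controls: 0 for no effect and ±100 for the full control effect; lower thallium flux fluorescence means stronger hERG block; nearly all actives have a fitted effect of over 50% in size.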 Conditions: U2OS BacMam hERG, FluxOR thallium flux fluorescence; series mostly up to 92.2 µM. The essentials: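 Step 1: BacMam hERG transduction of U2OS, 4 hrs RT. Step 2: overnight 37 °C, plate 2000 cells/well, 4 hr. Step 3: FluxOR load, compound 10 min, stimulate, read fluorescence.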

Assay [20] can be described thus: qHTS assay for small molecule activators of the p53 signaling pathway (AID 651743; active = well fitted activation curve with a large enough effect in the signal ratio, not every such curve was filed as active; the % refers to the signal ratio; note: % of control where 0% means no effect). The following applies: HCT-116 p53RE-bla, beta-lactamase FRET ratio, 16 h; activation: active compounds read high. The procedure, abridged: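 After 16 hours compound treatment at 37 C, HCT-116 cells stably expressing p53RE-driven beta-lactamase were loaded with LiveBLAzer B/G FRET substrate for 2 hours at room temperature. Fluorescence intensity served as the p53 activation read-out.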

Experimental findings from PubChem BioAssay (NCATS) are described below.

Several values for one entry are separate records, joined by “and”; a condition that tells them apart may be missing. Identical values can stand only once. A number with no mark means an inactive call. Results filed as inconclusive are left out. Activity calls are given as the source filed them. Unless noted, calls come from the whole dose curve; as a rule, active = well fitted curve in the direction sought with a large enough effect; inconclusive = small, poorly fitted or top-dose-only effect, or another doubt; inactive = no such curve, though single readings can be large; an effect the other way counts as inactive or inconclusive.

Chain of Peroxisome proliferator-activated receptor gamma (Homo sapiens) (P37231 whole entry, looked up): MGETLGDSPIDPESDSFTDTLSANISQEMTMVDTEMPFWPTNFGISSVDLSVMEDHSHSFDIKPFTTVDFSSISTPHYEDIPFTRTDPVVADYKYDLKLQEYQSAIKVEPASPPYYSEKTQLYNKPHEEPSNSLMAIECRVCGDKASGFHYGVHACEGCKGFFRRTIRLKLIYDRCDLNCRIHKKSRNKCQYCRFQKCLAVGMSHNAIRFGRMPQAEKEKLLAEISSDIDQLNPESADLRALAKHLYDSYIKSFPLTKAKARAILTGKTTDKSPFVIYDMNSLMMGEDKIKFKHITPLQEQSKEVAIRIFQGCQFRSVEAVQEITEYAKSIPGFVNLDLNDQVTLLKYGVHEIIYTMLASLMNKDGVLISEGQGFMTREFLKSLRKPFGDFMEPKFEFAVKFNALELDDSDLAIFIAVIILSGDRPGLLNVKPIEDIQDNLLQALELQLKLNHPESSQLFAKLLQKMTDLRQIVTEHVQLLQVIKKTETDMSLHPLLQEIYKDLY
Chain of Voltage-gated inwardly rectifying potassium channel KCNH2 (Homo sapiens) (Q12809 whole entry, looked up): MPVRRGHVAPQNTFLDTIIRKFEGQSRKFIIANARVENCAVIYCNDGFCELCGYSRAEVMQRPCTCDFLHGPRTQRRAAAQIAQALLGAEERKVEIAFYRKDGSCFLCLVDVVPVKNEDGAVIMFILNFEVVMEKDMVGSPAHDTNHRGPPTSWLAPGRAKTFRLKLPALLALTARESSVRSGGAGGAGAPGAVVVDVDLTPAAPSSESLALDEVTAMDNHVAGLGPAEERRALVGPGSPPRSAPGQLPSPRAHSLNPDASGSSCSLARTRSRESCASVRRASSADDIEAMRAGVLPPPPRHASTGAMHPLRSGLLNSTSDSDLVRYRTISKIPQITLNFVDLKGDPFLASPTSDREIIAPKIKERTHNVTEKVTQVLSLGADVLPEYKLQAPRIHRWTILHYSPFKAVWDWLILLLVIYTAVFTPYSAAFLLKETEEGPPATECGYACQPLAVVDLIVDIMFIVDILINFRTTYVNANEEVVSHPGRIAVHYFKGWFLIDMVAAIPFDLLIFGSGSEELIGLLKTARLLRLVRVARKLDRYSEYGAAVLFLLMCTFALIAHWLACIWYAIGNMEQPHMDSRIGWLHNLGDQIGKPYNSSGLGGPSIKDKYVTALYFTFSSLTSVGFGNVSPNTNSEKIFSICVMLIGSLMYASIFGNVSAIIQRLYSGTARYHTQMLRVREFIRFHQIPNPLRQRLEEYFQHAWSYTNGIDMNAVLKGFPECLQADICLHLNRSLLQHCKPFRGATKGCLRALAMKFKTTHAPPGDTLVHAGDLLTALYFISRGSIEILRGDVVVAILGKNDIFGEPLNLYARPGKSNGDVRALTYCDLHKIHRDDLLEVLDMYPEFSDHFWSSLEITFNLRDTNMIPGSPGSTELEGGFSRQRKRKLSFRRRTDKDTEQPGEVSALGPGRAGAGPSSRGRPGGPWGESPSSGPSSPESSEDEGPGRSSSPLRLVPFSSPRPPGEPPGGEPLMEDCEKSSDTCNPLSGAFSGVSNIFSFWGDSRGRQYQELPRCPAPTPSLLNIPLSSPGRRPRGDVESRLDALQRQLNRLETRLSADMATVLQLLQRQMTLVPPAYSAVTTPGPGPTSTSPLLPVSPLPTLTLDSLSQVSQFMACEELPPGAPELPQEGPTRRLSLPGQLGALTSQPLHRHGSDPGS

Take `C=C(C)C1CC=C(C)C(O)C1` (stereo not drawn): the Potency in assay [1], in assay [2] and in assay [3] was above 92 µM throughout. Moreover, the activity change, negative = cytotoxicity was -0.158% in assay [4], 6.86% in assay [5] and 2.7% in assay [6]. In addition, the outcome in assay [7], in assay [9], in assay [10], in assay [11], in [12] and in assay [13] was inactive. Besides, the compound was called inactive in [14], in assay [16], in [17] and in [18]. In assay [8], the caspase-3 activation was -2.18%. For the same compound, the Potency entry in assay [15] and in assay [19] was “inactive” throughout. In addition, in [20], the activation is -1.04%.

`CCCCCCCCCCCCCC(=O)O`: the Potency in [1], in assay [2] and in [3] was above 92 µM in each case. Besides, the values for the activity change, negative = cytotoxicity in [4], in [5] and in assay [6] were -4.4%, -23% and 1.41%, respectively. The call in assay [7], in assay [9], in assay [10], in assay [11], in assay [12] and in assay [13] was inactive. Besides, the compound was classed as inactive in assay [14], in assay [16], in assay [17] and in [18]. In addition, the caspase-3 activation in assay [8] was -2.86%. The Potency result in [15] and in [19] was “inactive” in each case. In addition, the activation in assay [20] is -1.59% and 5.08%.

For `C=CCc1ccc(OC)c(OC)c1`, the Potency in [1], in [2] and in [3] was above 92 µM throughout. The activity change, negative = cytotoxicity in [4] is -13.8%; in assay [5], -5.61%; in assay [6] it was -7.19%. Also, the compound was called inactive in [7], in assay [9], in assay [10], in assay [11], in assay [12] and in [13]. Moreover, the outcome in assay [14], in [16], in [17] and in [18] was inactive. Further, in assay [8], the caspase-3 activation is -0.00061%. Further, the Potency entry in assay [15] and in assay [19] was “inactive” each time. Besides, the activation in [20] is 0.847% and -0.413%.

With `CCCCCCCCCCCC(=O)O`, the Potency in assay [1], in [2] and in assay [3] was above 92 µM in each case. Moreover, the activity change, negative = cytotoxicity in assay [4] was -16.1% and -7.4%; in [5], -7.81% and -14%; in assay [6], -0.623% and 0.657%. The compound was classed as inactive in assay [7], in [9], in assay [10], in [11], in assay [12] and in assay [13]. The outcome in assay [14], in assay [16] and in assay [17] was inactive. For the same compound, in [8], the caspase-3 activation was -6.31% and -4.32%. The Potency result in [15] and in [19] was “inactive” in each case.

On to `CC1=C2[C@H](/C=C(\C)C(=O)O)CC[C@@H](C)[C@H]2CC1`, for which the Potency in [1], in [2] and in [3] was above 92 µM throughout. For the same compound, the activity change, negative = cytotoxicity in assay [4] was 10.9%; in assay [5], -15.1%; in [6], 9.76%. The result in assay [7], in [9], in assay [10], in assay [11], in assay [12] and in [13] was inactive. The call in [14], in assay [16], in [17] and in [18] was inactive. Besides, the caspase-3 activation in assay [8] was 97.3% (active). In addition, the Potency entry in [15] and in assay [19] was “inactive” each time. In addition, in assay [20], the activation was -7.78%.
